# Laboratory results reported in article PMC7862700, “An all-to-all approach to the identification of sequence-specific readers for epigenetic DNA modifications on cytosine”.
# Experiments:
# Assay in all cases: DAPPL (digital affinity profiling via proximity ligation, sequencing); 10 mM Tris-HCl pH 7.5, 50 mM NaCl, 1 mM DTT, 4% glycerol, room temperature, 30 min; GST-TFs on glutathione beads, 16-mer random dsDNA library, 0.1% formaldehyde crosslink after washing; high values mean tight binding
# FEV = molecular target: T1, FEV (Homo sapiens, UniProt Q99581 1-238); conditions: protein: recombinant; tags: N-terminal GST; dsDNA, one strand shown
# T1 sequence: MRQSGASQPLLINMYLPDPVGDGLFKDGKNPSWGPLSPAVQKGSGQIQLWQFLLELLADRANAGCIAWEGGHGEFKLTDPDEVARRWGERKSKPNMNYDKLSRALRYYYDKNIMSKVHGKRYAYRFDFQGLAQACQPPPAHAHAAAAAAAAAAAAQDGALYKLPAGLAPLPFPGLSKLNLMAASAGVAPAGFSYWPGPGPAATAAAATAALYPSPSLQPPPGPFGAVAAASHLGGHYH
# In short: (§1)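 Human transcription factors fused to GST were expressed in yeast, captured on glutathione beads, given DNA barcodes and pooled with a GST-only negative control. Pools were incubated with 200 nmole of a 16-mer random double-stranded DNA library in Tris/NaCl/DTT/glycerol buffer at room temperature for 30 min. They were then washed, crosslinked with 0.1% formaldehyde, proximity-ligated (BsaI/T4 ligase, 1 h, 37 °C), PCR-amplified and sequenced on an Illumina NextSeq500. Binding signal is each 6-mer's read frequency for a factor divided by its frequency for the GST control.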
# ETV5 = ETV5 (Homo sapiens, UniProt P41161 1-510); conditions: protein: recombinant; tags: N-terminal GST; dsDNA, one strand shown
# Chain of ETV5 (P41161 whole entry): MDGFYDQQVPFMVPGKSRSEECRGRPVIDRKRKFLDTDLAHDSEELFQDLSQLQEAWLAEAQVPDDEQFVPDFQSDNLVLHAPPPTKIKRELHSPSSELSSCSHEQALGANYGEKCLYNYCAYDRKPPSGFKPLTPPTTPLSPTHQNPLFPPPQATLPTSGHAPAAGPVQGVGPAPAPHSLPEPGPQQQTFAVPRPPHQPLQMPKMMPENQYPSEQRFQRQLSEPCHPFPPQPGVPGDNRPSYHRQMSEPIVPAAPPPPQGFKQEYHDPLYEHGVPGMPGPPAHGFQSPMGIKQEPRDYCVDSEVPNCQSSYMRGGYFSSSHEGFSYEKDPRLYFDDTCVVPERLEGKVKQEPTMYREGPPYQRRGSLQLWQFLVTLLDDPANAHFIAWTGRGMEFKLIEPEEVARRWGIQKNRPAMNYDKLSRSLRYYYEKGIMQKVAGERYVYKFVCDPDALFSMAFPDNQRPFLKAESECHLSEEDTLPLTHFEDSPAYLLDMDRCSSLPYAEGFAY
# In short: as §1
# HSF1 = HSF1 (Homo sapiens, UniProt Q00613 1-529); conditions: protein: recombinant; tags: N-terminal GST; chain copies: 3; dsDNA, one strand shown
# Chain of HSF1 (Q00613 whole entry): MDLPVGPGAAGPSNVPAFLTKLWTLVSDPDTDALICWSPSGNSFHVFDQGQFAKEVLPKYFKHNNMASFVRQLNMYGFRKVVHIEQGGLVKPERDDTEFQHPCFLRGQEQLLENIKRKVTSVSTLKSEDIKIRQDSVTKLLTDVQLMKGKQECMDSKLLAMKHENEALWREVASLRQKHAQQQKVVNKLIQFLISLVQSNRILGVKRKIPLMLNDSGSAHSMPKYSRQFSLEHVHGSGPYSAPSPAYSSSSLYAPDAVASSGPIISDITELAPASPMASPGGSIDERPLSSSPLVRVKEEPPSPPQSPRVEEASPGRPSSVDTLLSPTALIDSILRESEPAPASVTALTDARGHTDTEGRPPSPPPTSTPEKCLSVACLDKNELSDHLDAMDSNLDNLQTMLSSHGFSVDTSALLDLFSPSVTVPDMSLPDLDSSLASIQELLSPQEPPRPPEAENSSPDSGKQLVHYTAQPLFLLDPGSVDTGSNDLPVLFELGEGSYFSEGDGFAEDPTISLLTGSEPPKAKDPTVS
# In short: as §1
# SPIC = molecular target: T2, SPIC (Homo sapiens, UniProt Q8N5J4 1-248); conditions: protein: recombinant; tags: N-terminal GST; dsDNA, one strand shown
# T2 sequence: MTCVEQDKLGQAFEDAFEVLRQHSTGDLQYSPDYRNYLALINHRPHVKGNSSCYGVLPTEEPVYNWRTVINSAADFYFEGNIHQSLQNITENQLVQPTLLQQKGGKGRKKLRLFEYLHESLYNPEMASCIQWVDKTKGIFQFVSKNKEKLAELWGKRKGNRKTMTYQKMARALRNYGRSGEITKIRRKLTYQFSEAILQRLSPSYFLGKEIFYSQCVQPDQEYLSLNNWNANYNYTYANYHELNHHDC
# In short: as §1
# ELF4 = ELF4 (Homo sapiens, UniProt Q99607 1-663); conditions: protein: recombinant; tags: N-terminal GST; dsDNA, one strand shown
# Chain of ELF4 (Q99607 whole entry): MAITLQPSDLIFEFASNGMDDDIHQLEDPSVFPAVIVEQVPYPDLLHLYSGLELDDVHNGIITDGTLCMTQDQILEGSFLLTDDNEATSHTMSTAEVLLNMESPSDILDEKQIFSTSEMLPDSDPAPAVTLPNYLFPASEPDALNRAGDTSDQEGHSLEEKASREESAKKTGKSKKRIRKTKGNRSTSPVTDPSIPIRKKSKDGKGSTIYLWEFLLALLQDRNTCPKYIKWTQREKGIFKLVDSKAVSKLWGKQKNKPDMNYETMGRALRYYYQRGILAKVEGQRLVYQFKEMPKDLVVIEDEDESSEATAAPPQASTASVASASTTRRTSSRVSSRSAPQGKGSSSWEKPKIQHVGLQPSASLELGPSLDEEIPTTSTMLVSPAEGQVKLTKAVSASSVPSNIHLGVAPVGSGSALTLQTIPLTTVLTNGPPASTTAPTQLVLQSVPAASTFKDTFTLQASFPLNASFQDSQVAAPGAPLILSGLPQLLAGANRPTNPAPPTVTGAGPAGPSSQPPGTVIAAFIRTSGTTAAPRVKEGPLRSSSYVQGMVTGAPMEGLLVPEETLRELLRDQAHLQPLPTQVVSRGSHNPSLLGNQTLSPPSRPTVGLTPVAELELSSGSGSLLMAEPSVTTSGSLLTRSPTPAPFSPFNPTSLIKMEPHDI
# In short: as §1
# ELK4 = molecular target: T3, ELK4 (Homo sapiens, UniProt P28324-2 1-405); conditions: protein: recombinant; tags: N-terminal GST; dsDNA, one strand shown
# T3 sequence: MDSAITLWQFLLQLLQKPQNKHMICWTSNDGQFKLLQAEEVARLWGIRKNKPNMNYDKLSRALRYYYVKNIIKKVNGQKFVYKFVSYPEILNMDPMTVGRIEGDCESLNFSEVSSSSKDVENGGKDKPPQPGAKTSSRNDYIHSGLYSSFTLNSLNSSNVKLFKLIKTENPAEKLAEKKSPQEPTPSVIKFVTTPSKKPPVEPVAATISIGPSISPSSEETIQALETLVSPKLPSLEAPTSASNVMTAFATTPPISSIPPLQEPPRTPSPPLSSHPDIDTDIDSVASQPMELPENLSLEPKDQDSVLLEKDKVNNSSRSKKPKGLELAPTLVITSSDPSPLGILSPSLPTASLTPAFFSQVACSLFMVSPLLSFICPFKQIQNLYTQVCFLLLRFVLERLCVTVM
# In short: as §1
# ETV2 = molecular target: T4, ETV2 (Homo sapiens, UniProt O00321 1-342); conditions: protein: recombinant; tags: N-terminal GST; dsDNA, one strand shown
# T4 sequence: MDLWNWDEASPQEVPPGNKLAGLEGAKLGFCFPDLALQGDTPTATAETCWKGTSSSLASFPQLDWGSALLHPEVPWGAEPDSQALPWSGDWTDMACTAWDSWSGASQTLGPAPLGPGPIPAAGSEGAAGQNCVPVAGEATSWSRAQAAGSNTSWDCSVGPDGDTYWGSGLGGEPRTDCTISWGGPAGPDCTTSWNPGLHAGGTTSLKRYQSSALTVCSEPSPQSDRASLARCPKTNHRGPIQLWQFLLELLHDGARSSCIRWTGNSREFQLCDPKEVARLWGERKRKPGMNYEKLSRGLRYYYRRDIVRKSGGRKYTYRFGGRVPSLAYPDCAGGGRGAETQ
# In short: as §1
# ELF3 = molecular target: T5, ELF3 (Homo sapiens, UniProt P78545 1-371); conditions: protein: recombinant; tags: N-terminal GST; dsDNA, one strand shown
# T5 sequence: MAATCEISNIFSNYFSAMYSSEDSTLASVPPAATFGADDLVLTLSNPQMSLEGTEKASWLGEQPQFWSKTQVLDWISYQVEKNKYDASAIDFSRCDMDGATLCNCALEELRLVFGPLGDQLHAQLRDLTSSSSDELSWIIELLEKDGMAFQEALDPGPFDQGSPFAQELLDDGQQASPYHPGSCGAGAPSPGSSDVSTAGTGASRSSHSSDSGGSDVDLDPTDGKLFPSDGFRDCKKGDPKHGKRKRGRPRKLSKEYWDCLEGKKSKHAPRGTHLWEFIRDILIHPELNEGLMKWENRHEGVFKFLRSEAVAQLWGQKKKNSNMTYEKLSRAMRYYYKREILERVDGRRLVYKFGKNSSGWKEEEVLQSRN
# In short: as §1
# CRX = CRX (Homo sapiens, UniProt O43186 1-299); conditions: protein: recombinant; tags: N-terminal GST; dsDNA, one strand shown
# Chain of CRX (O43186 whole entry): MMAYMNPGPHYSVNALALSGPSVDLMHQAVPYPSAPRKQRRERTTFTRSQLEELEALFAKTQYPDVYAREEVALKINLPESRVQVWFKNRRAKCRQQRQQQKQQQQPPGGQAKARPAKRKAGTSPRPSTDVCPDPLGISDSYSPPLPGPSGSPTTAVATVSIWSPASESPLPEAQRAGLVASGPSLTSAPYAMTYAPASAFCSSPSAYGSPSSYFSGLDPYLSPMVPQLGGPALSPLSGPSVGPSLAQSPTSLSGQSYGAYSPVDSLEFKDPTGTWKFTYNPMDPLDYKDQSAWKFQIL
# In short: as §1
# ETV1 = ETV1 (Homo sapiens, UniProt P50549 1-477); conditions: protein: recombinant; tags: N-terminal GST; dsDNA, one strand shown
# Chain of ETV1 (P50549 whole entry): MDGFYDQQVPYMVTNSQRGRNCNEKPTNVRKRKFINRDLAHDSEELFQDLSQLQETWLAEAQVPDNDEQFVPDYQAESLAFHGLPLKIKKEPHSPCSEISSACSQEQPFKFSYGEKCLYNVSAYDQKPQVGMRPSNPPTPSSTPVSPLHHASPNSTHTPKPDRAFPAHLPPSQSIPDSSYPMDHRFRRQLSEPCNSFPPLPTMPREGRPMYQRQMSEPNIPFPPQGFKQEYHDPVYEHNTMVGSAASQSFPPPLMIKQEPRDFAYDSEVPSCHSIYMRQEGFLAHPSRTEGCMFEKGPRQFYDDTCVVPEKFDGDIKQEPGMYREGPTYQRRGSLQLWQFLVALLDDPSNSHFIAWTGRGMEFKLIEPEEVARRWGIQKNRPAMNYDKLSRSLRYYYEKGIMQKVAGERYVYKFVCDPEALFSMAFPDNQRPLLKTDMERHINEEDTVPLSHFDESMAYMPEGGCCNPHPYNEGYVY
# In short: as §1
sequence,measurement,setting,value
CTGTAC,binding signal,FEV,"1.44 fold enrichment (6-mer frequency, TF over GST control)"
same,binding signal,ETV5,"1.34 fold enrichment (6-mer frequency, TF over GST control)"
same,binding signal,HSF1,"1.02 fold enrichment (6-mer frequency, TF over GST control)"
same,binding signal,SPIC,"1.41 fold enrichment (6-mer frequency, TF over GST control)"
same,binding signal,ELF4,"1.33 fold enrichment (6-mer frequency, TF over GST control)"
same,binding signal,ELK4,"1.43 fold enrichment (6-mer frequency, TF over GST control)"
same,binding signal,ETV2,"1.39 fold enrichment (6-mer frequency, TF over GST control)"
same,binding signal,ELF3,"1.26 fold enrichment (6-mer frequency, TF over GST control)"
same,binding signal,CRX,"1.06 fold enrichment (6-mer frequency, TF over GST control)"
same,binding signal,ETV1,"1.42 fold enrichment (6-mer frequency, TF over GST control)"
